# Out of some 310,000 compounds screened, about 14,000 (4.5%) showed an effect of 50% or more. The effect is printed as a negative number. What follows is part of a selection rich in strong results, with near analogues and random picks from the rest.
# Target: human ether-à-go-go-related gene (hERG) potassium channel (human, UniProt Q12809)
# Test: primary screen, population patch clamp on CHO cells stably expressing hERG; higher = less effect of the substance
# 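Note: peak tail current of the secondary pulse compared with the same well before compound.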
# Sequence of human ether-à-go-go-related gene (hERG) potassium channel (Q12809 whole entry, looked up): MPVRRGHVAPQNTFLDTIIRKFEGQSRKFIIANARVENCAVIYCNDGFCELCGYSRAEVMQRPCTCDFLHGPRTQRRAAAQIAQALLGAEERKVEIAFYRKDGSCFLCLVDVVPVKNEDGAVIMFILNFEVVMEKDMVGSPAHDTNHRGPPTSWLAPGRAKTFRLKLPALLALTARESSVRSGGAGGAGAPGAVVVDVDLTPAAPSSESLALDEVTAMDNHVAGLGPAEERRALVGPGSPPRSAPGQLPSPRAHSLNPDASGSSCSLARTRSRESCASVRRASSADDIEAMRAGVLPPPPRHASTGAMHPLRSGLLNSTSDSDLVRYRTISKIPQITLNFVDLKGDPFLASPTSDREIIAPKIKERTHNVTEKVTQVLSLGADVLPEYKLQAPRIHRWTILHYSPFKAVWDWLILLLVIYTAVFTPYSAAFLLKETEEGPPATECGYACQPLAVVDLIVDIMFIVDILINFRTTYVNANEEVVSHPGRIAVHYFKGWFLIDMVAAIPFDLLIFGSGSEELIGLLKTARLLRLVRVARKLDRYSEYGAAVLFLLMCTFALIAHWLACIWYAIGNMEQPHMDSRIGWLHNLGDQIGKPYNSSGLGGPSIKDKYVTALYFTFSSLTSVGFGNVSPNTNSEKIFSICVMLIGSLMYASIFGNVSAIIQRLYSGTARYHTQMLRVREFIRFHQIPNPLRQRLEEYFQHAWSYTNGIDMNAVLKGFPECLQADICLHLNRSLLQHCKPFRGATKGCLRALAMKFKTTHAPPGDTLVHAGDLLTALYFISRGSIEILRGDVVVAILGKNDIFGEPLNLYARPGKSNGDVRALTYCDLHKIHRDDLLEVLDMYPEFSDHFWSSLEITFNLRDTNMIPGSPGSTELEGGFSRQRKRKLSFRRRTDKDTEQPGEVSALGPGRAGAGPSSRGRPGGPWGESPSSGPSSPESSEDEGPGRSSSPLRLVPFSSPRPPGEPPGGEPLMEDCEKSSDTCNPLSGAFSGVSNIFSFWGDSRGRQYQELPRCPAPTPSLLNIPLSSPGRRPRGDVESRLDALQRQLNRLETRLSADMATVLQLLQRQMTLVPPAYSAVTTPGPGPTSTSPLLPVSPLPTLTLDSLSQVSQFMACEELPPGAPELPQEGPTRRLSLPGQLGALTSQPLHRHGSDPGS
row,Compound,"hERG current change (%, negative = inhibition) at 10uM [%]"
1,COc1ccc(C(=O)COC(=O)CNC(=O)C2CCCCC2)c(OC)c1,-11
2,CN1CCCC(CC2c3ccccc3Sc3ccccc32)C1.Cl.O (stereo not drawn),-52.9
3,COc1cc(C)ccc1OCc1cc(C(=O)NCCN2CCOCC2)no1,2.08
4,Cc1ccc(NC(=O)/C(=C/c2cccc(Br)c2)NC(=O)c2ccco2)cc1,-28.1
5,O=C(O)c1cccc(CN2C(=O)CSC2=O)c1,19.4
6,CSc1cc(C)nc(N(C)C(C)=O)n1,27.1
7,O=C(NCCCN1CCCC1)c1cc2c(Cl)nc3ccccc3c2s1,-13.9
8,N#Cc1ccc(-c2csc(NNC(=O)c3ccccc3)n2)cc1,0.0899
9,O=C(NCC1CC1)c1onc(CSc2ccncc2)c1C(=O)NCC1CC1,-11.9
10,CC(C)Cn1c(C(C)C)nc([N+](=O)[O-])c1Sc1ccc(Cl)cn1,-6.57
11,COCCCNC(=O)c1ccc(CS(=O)(=O)c2ccccc2C)o1,7.74
12,CCn1ncc(S(=O)(=O)N2CCN(c3cccc(OC)c3)CC2)c1C,5.68
13,CCOC(=O)C1(Cc2ccccc2C(F)(F)F)CCN(C(C)CCn2cccn2)CC1 (stereo not drawn),-65.6
14,O=C(c1ccco1)N1CCN(C2CC(=O)N(c3ccc(F)c(Cl)c3)C2=O)CC1 (stereo not drawn),-14.2
15,COc1ccc(S(=O)(=O)NCc2ccc(C(=O)NCc3cccnc3)cc2)cc1,-1.21
16,CC1Cc2ccccc2N1S(=O)(=O)c1cccc(C(=O)NC2CC2)c1 (stereo not drawn),-40
17,COC(=O)COc1ccc(-c2nccc(-c3ccccn3)n2)cc1,13.3
18,c1ccc(CC2CCN(C3=Nc4cccc5cccc3c45)CC2)cc1,-80
19,Cc1cccc(C)c1NC(=O)C1(N(Cc2ccco2)C(=O)CC2NC(=O)NC2=O)CCCCC1 (stereo not drawn),7.25

row,Compound,"hERG current change (%, negative = inhibition) at 10uM [%]"
1,O=C(c1ccccc1Cc1ccccc1)N1CCN(S(=O)(=O)c2ccccc2)CC1,-6.88
2,Cc1ccccc1S(=O)(=O)Cc1ccc(C(=O)NCCN2CCCCC2C)o1 (stereo not drawn),-39.3
3,Cc1ccc(NC(=S)N(CCCN(C)C)Cc2cc3cc4c(cc3[nH]c2=O)OCO4)cc1,-41.7
4,CN(CCOc1ccc(Cl)cc1)Cc1cccc(S(=O)(=O)N(C)C)c1,-56.5
5,O=C(CN1CCN(CC(=O)Nc2ccc(OCc3ccccc3)cc2)CC1)Nc1ccc(F)cc1,-72.5
6,CCC(=NCCO)c1c(O)n(C2CCCCC2)c(=O)[nH]c1=O,-14.6
7,COc1ccc(NC(=O)Cn2nnc(C(=O)Nc3ccc(F)c(Cl)c3)c2N)cc1,25.9
8,CCn1cc(CN2CCCC(C(=O)Nc3ccc(-c4nc5ccccc5[nH]4)cc3)C2)c(C)n1 (stereo not drawn),-21
9,Cc1cc2oc(C(=O)NC3CCS(=O)(=O)C3)c(C)c2cc1C (stereo not drawn),2.69
10,CCc1nn(CC(=O)NCCc2ccc(S(N)(=O)=O)cc2)c(=O)c2cc3sccc3n12,20.1
11,CC(=O)c1c(N2CCN(C(=O)c3ccco3)CC2)nc(=S)n(-c2ccccc2)c1C,-1.95
12,COC(=O)c1ccc(N2CCN(C)CC2)c(NC(=O)c2sc3ccccc3c2Cl)c1,13.1
13,Cc1c(C(=O)NC2=NCCS2)oc2ccccc12,-25.4
14,CNC(=O)c1ccc(-c2cc(C(F)(F)F)nn2C)s1,17.6
15,Cc1ccc(-n2c(N)c(C(=O)N3CCN(C)CC3)sc2=S)cc1,-30.4
16,COc1ccc(-n2c(=O)[nH]c3cc(C(=O)NCCc4ccc(OC)c(OC)c4)ccc3c2=O)c(OC)c1,18.5
17,NC(=O)c1ccccc1NC(=O)/C=C/c1c(Cl)cccc1Cl,-31.3
18,C[C@@H](C(=O)N[C@@H](Cc1c[nH]c2ccccc12)C(=O)O)n1nnc2ccccc2c1=O,41.7
19,CCc1nccn1CCC(=O)NC1CC(C)(C)Cc2c1cnn2-c1ccc(C)cc1 (stereo not drawn),-22.1

row,Compound,"hERG current change (%, negative = inhibition) at 10uM [%]"
1,Cc1n[nH]c(=O)n1-c1ccc(C(C)C)cc1,18.4
2,Cc1ccc(NC(=S)N(CCCN2CCOCC2)Cc2ccco2)cc1Cl,-36.6
3,CC(NC(=O)Cc1ccccc1)c1nc2ccccc2[nH]1 (stereo not drawn),5.94
4,O=C(NCc1cccnc1)c1cn(-c2ccccc2)nc1-c1cccs1,-32
5,O=c1c2ccccc2[nH]c(=S)n1CCCN1CCN(C2CCCCC2)CC1,-53.9
6,Cc1ccc(NC(=O)Cn2nnc(C(=O)NCc3ccco3)c2N)c(C)c1,3.23
7,CC1CCCCC1NC(=O)CCS(=O)(=O)c1cc2c(cc1Cl)NC(=O)CO2 (stereo not drawn),-30.5
8,CC(C)C(c1nnnn1Cc1ccc(F)cc1)N1CCN(C(=O)c2ccco2)CC1 (stereo not drawn),-49.1
9,COc1cc(/C=C(/C(=O)c2cccs2)c2nc3ccccc3[nH]2)cc(OC)c1O,-56.1
10,O=C(c1ccc(OC2CCN(CCCc3ccccc3)CC2)cc1)N1CCCC1,-69.8
11,COc1cccc(CNC(=O)C2CCCN(c3cnccn3)C2)c1 (stereo not drawn),-14.4
12,COCc1c(C(=O)N2CCN(c3ccc(C(F)(F)F)cn3)CC2)oc2ccccc12,-23.7
13,CCOC(=O)C1CCN(S(=O)(=O)c2ccc3oc(=O)ccc3c2)CC1,-77
14,COc1ccc(-n2c(Cc3cccn3C)nnc2SCC(=O)Nc2cc(Cl)ccc2OC)cc1,-97.9
15,Cc1ccc(NC(=O)/C(=C\c2cccc([N+](=O)[O-])c2)NC(=O)c2cccs2)cc1,-1.85
16,COc1ccc(CN2CCC(C(=O)N(C)CCc3ccc(OC)c(OC)c3)CC2)c(OC)c1.O=C(O)C(=O)O,-44.9
17,Cc1nonc1OC(C)CNc1ccc([N+](=O)[O-])cc1 (stereo not drawn),-58.7
18,O=C(Nc1ncn[nH]1)c1ccc(S(=O)(=O)N2CCOCC2)cc1,-5.88
19,COc1ccc(N(CC(=O)N2CCN(Cc3ccccc3)CC2)S(=O)(=O)c2ccccc2)cc1,-26.3
